Laboratory results: the supplement of paper PMC12632987

biological target: GABARAPL2, P60520; experiment: median log2 fold change of GCK-ALFA target abundance (FLAG IP / Myc IP barcode read proportion) (log2 ratio); each designed protein is fused to an ALFA-tag nanobody in HEK293 cells to bring the named protein to FLAG-tagged glucokinase (GCK); Myc marks an untargeted standard; higher = target protein stabilised (more abundant); conditions: target protein: 3xFLAG-MCP-GCK-ALFA reporter; HEK293 landing pad (RPLP)
Outline: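 HEK293 landing-pad cells received a recombined binder library fused to the ALFA nanobody and were induced with 2 μg mL^−1 doxycycline, then transfected with a plasmid encoding a FLAG-tagged target and a Myc-tagged standard. Lysates were collected after 48 h for anti-FLAG and anti-Myc immunoprecipitation, and the circular RNA barcodes were reverse transcribed, amplified and sequenced. Target abundance for each binder is the median log2 ratio of FLAG to Myc barcode read proportions. Barcodes had to reach a proportion of at least 10^−7 in both replicates, each binder needed at least 3 barcodes per replicate, a pseudocount of 10^−6 was applied, and the two replicates were pooled.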

GABARAPL2, P60520, sequence (P60520 whole entry, the tested form may be a part): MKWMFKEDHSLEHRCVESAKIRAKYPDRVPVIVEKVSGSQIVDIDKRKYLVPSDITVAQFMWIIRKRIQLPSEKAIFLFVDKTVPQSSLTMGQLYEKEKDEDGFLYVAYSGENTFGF

Binder	median log2 fold change
GBRAPL2_151_7311 (protein) DLKEKAVKALEEAAKALEELAEKLSEEQELEKTEIELLAGGMDAYAILVEETEDEEEIKRIVKDAAELVEDAAKIAKELGLEEDAKKLKEIAKKLKELAK	-0.0443
GBRAPL2_151_7318 (protein) EELEELLKRLKKLAEKLAKLAEELAKEDPEHATEVETLVGGVEADIILAEEEEDEEEKRRHLLRAAELAADAAKLIAEVLKKEEAKKLAEEAKELAEKLK	0.242
GBRAPL2_151_7319 (protein) GELEELEKKLKELIKKLEKLLEKLKKEKPEYETEVSTLLGGAEADLLLAEEAEDPEEKRRFLAEAAELAADAFKLIAEVLGSEEAKKLAEEAKKLLEKLK	0.141
GBRAPL2_151_7317 (protein) SELEKLLKELKALAEELWKLAEELAKKDPSVATEVETLVGGVEADIILAEEEEDPEEKRKHLLEAAKLAKDAAELIAEVLKSEKAKKLAEKAKKLAEKLK	0.0623
GBRAPL2_151_7320 (protein) EELEELERRARELLEELEELVKELEEKKPEHSTEVETLVGGAEADLLLAEEAEDPEEKRRFLLEAAKLIRDAFELIAKILGSERAKELAEEAKELAKELE	0.183
GBRAPL2_151_7308 (protein) SEKEKAIELLKKAAEAAEEAIKALSEDQELEKTEFELIAGGLEALAILIEEEDDEEKIKELVKRGAELVKDAAELAKKLGLEEQAKKLKEIAKELEKLSK	0.202
GBRAPL2_151_7307 (protein) SRKEEAIRLLEEAARTAEEAVEALPESKELEKTELELLAGGLDALAILVEEEDDEEKVRELVKEGAELTEDAARLARELGLEEQARRLEELSRRLKELAE	-0.403
GBRAPL2_151_7309 (protein) KLKEEVIEALERAAEAVEKAAEKLSPEQELERTELELIAGGMEAYAALVEETEDEEKIKEITRRAAEMVRDAAEIAKELGLEEEAKELEEIAKELEELAA	0.0437
GBRAPL2_151_7306 (protein) SKKEKAIELLKEAAKTAEEAVKKLSEEQELEKTELELIAGGLEALAILVEETDDEEKIKKLVKEAAELVEDAAKLAEELGLEEEAKKLKELAKELKKLAE	0.123
GBRAPL2_151_7321 (protein) SELEKLKKEAEKLLEELEKLVKELEKKKPEKSTEVETLLGGAEADLILAEEAEDPEEKRRFLLEAAELLADAFKLIAKVLGSEKAKKLAKEAEELAKKLA	0.168
GBRAPL2_151_7313 (protein) GWKEEALKALKEAAEAIEKAAEALPPEHELERTELELLAGGMDAYRALVEETDDREEIKRLLKDAAELVKDAAEIMEKLGKEEAAKKLKKIAEKLKKLAE	-0.0822
GBRAPL2_151_7312 (protein) SLKEKAVEKLKEAAELVEEAAKALPESQELERTELELIAGGMDADAILIEETEDEEEIKKIIKESAERVEDAAKIAKKLGLEELAKKLEEKAKELKKLAE	0.307
GBRAPL2_151_7310 (protein) ELKEKVVKALKEAAKALEELAELLSPEHELEKTEIELIAGGMDAYAALVEETEDEEKIKEITKEAAELVEDAAKIAKELGLEEQAKKLEEIAKKLKELAA	0.111
GBRAPL2_151_7314 (protein) SWKEEALKALEKGAKAIEEFAKSLPEEHELERTEAELLAGGMEAYRALIEETDDEEEIKRLLKEAAELVKDAAEIAKELGFEKEAKELEKIAKELEKLAK	0.164
GBRAPL2_151_7316 (protein) EWKEEALKALEEGAKAVEEFAKSLPESEELERTELELLAGGLDAYKALIEETDDEEEIRRLLKEAAELVEDAAEIAKKLGREEAAKKLEKIAKKLKELAE	0.266
GBRAPL2_151_7315 (protein) SWKEEALKALEEAAEAIEEAAKKLPPEHELERTELELLAGGMDAYKALIEETDDEEEIKRLLKEAAELVKEAAEIMKKLGFEEEAKKLEKIAKELEKLAK	-0.126
